Source: PubChem BioAssay (The Scripps Research Institute Molecular Screening Center)
Fam108B counter: Fam108B inhibition, counter-screen for RBBP9 inhibitors; recombinant Fam108B, FP-Rh probe fluorescence polarization; inhibition, % at 9.51 µM; 300,000 compounds, 0.33% hits; AID 1947;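 active means inhibition above the screen mean inhibition plus 3 SD, computed separately per campaign, cut at about 18% in these data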;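 further: inhibitors lower polarization as less probe binds the enzyme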
PAFAH1B3 inh: inhibitors of human PAFAH1B3. 340,000 compounds, 0.28% hits. inhibition, % at 3.39 µM. recombinant PAFAH1B3, FP-rhodamine probe, fluorescence polarization;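 active means inhibition above the screen-wide average of all tested compounds plus 3 SD, cut at about 25% in these data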
Target sequence (Q15102 whole entry, looked up): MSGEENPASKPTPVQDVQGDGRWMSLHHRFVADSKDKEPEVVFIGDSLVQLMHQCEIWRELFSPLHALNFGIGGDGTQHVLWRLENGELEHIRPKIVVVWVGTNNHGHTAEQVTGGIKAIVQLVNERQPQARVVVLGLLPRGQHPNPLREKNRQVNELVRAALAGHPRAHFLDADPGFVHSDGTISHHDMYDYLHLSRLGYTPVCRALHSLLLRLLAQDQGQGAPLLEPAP
PME-1 primary: PME-1 (human) inhibition | 320,000 compounds, 0.53% hits | recombinant PME-1, FP-Rh probe fluorescence polarization | Q9Y570 | inhibition, % at 5.9 µM | AID 2130;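 active means inhibition above the campaign mean of all compounds plus 3 SD, cut at about 26% in these data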;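 further: competitive labeling of PME-1 active site by serine hydrolase directed probe; inhibitors block probe labeling so polarization falls and inhibition rises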
pPAFAH FP inh: inhibitors of human plasma PAF acetylhydrolase (pPAFAH); Q13093; recombinant pPAFAH, FP-rhodamine probe fluorescence polarization; inhibition, % at 3.39 µM; 330,000 compounds, 1.5% hits; AID 463082;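 active means inhibition above the mean inhibition across the screen plus 3 SD, cut at about 25% in these data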;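 further: inhibitors block binding of the rhodamine activity-based probe so polarization drops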
PAFAH2 FP inh: inhibitors of human PAFAH2; Q99487; recombinant PAFAH2, FP-rhodamine activity probe, fluorescence polarization; inhibition, % at 3.39 µM; 340,000 compounds, 0.99% hits; AID 492956;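 active means inhibition above the mean over all tested compounds plus 3 SD, cut at about 30% in these data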;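 further: inhibitors block probe labeling of enzyme so polarization drops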
PAFAH1B2 inh: inhibitors of human PAFAH1B2; P68402; 340,000 compounds, 1.2% hits; recombinant PAFAH1B2, FP-rhodamine activity probe, fluorescence polarization; AID 492953; inhibition, % at 3.39 µM;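 active means inhibition above the mean of all tested compounds plus 3 SD, cut at about 24% in these data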
Target sequence (P68402 whole entry, looked up): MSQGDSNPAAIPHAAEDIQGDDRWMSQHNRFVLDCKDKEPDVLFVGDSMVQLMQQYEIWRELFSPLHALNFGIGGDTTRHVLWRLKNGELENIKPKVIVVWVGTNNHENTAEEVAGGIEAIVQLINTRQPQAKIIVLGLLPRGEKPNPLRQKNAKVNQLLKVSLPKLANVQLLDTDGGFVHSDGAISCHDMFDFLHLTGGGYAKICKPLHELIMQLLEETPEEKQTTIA
PAFAH2 confirm: PAFAH2 (human) inhibition, confirmed | shares compounds with PAFAH2 FP inh | recombinant PAFAH2, FP-rhodamine activity probe, fluorescence polarization | inhibition, % at 3.39 µM | 2,300 compounds, 65% hits;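 active means mean inhibition over three repeats above a set limit taken from the earlier primary screen, cut at about 30% in these data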;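 further: inhibitor blocks binding of rhodamine activity probe so polarization falls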
A number is an active result. The list is not random: actives were taken first. Their share in the collection is about 2.9%.

O=C(COC(=O)/C=C/c1ccc(S(=O)(=O)N2CCOCC2)cc1)NCc1ccccc1 was read as Fam108B counter inactive, PAFAH1B3 inh inactive, PME-1 primary inactive, pPAFAH FP inh inactive, PAFAH2 FP inh 49, PAFAH1B2 inh inactive and PAFAH2 confirm 30.
Cc1ccc2c(c1)c1c3n2CCN(C(=O)C2CC2)C3CCC1 (stereo not given) was read as Fam108B counter inactive, PAFAH1B3 inh inactive, PME-1 primary inactive, pPAFAH FP inh inactive, PAFAH2 FP inh inactive and PAFAH1B2 inh inactive.
`CCn1c(SCC(=O)c2ccc(O)c(O)c2)nnc1-c1ccccc1OC` gave Fam108B counter inactive, PAFAH1B3 inh inactive, PME-1 primary inactive, pPAFAH FP inh 29, PAFAH2 FP inh 42, PAFAH1B2 inh inactive and PAFAH2 confirm inactive.
`CC(NC(=O)COC(=O)c1cc(Cl)nc(Cl)c1)c1ccccc1` (stereo not given) gave Fam108B counter inactive, PAFAH1B3 inh inactive, PME-1 primary inactive, pPAFAH FP inh inactive, PAFAH2 FP inh inactive and PAFAH1B2 inh inactive.
N/C(Cc1ccc(Cl)cc1)=N\OC(=O)C1CCCCC1 was read as Fam108B counter inactive, PAFAH1B3 inh inactive, PME-1 primary inactive, pPAFAH FP inh inactive, PAFAH2 FP inh 40, PAFAH1B2 inh inactive and PAFAH2 confirm 42.
Screening Cc1nc(NC(=O)COC(=O)c2ccc(CO)cc2)c(Cl)cc1Cl returned PAFAH1B3 inh inactive, pPAFAH FP inh inactive, PAFAH2 FP inh 44, PAFAH1B2 inh inactive and PAFAH2 confirm inactive.
Screening O=C(COC(=O)c1cccc(N2C(=O)C3CC=CCC3C2=O)c1)c1ccccc1 (stereo not given) returned Fam108B counter inactive, PAFAH1B3 inh inactive, PME-1 primary inactive, pPAFAH FP inh inactive, PAFAH2 FP inh 35, PAFAH1B2 inh inactive and PAFAH2 confirm inactive.
O=C(CSc1ccc([N+](=O)[O-])cc1)c1ccccc1 was read as PAFAH1B3 inh inactive, PAFAH2 FP inh inactive and PAFAH1B2 inh inactive.
For Cc1ccc(C2CC(=O)N3CN(c4ccc(Br)cc4)CSC3=C2C#N)o1 (stereo not given) the results were Fam108B counter inactive, PAFAH1B3 inh inactive, PME-1 primary inactive, pPAFAH FP inh 56, PAFAH2 FP inh 32, PAFAH1B2 inh inactive and PAFAH2 confirm inactive.
`COCCN(C(=S)Nc1c(C)cccc1C)C(C)c1cccs1` (stereo not given) gave Fam108B counter inactive, PAFAH1B3 inh inactive, PME-1 primary inactive, pPAFAH FP inh inactive, PAFAH2 FP inh 51, PAFAH1B2 inh inactive and PAFAH2 confirm 39.
`Cc1ccc(C)c(NC(=O)CN(C)C(=O)c2cc(-c3cccs3)nn2-c2ccccc2)c1` gave Fam108B counter inactive, PAFAH1B3 inh inactive, PME-1 primary inactive, pPAFAH FP inh inactive, PAFAH2 FP inh 33, PAFAH1B2 inh inactive and PAFAH2 confirm inactive.
Screening CC(=O)N1CCN(S(=O)(=O)c2cccc(C(=O)OCC(=O)Nc3c(Cl)cccc3C(F)(F)F)c2)CC1 returned PAFAH1B3 inh inactive, PAFAH2 FP inh 44, PAFAH1B2 inh inactive and PAFAH2 confirm 32.
For COc1ccc(N(C)C(=O)CN(C)S(=O)(=O)c2ccc3c(c2)c(=O)n(C)c(=O)n3C)c(OC)c1 the results were Fam108B counter inactive, PAFAH1B3 inh inactive, PME-1 primary inactive, pPAFAH FP inh inactive, PAFAH2 FP inh inactive and PAFAH1B2 inh inactive.
Screening Cc1ccc(C(=O)OCC(=O)Nc2ccc3c(c2)OCO3)cc1S(=O)(=O)N1CCOCC1 returned Fam108B counter inactive, PAFAH1B3 inh inactive, PME-1 primary inactive, pPAFAH FP inh inactive, PAFAH2 FP inh 74, PAFAH1B2 inh inactive and PAFAH2 confirm 76.
Screening CS(=O)(=O)c1ccc(C(=O)OCC(=O)NC2CCS(=O)(=O)C2)cc1[N+](=O)[O-] (stereo not given) returned Fam108B counter inactive, PAFAH1B3 inh inactive, PME-1 primary inactive, pPAFAH FP inh inactive, PAFAH2 FP inh inactive and PAFAH1B2 inh inactive.
`O=C(NCC1CC1)C1CCCN(S(=O)(=O)c2ccc(-n3cnnn3)cc2)C1` (stereo not given) gave Fam108B counter inactive, PAFAH1B3 inh inactive, PME-1 primary inactive, pPAFAH FP inh inactive, PAFAH2 FP inh inactive and PAFAH1B2 inh inactive.
COc1ccc(OC)c(C2C(C(=O)c3ccco3)=C(O)C(=O)N2CCN2CCOCC2)c1 (stereo not given) was read as Fam108B counter inactive, PAFAH1B3 inh inactive, PME-1 primary inactive, pPAFAH FP inh inactive, PAFAH2 FP inh inactive and PAFAH1B2 inh inactive.
C=CCn1c(O)c(C=Nc2ccc(Cc3ccncc3)cc2)c(=O)[nH]c1=S was read as Fam108B counter inactive, PAFAH1B3 inh inactive, PME-1 primary inactive, pPAFAH FP inh inactive, PAFAH2 FP inh 32.0, PAFAH1B2 inh inactive and PAFAH2 confirm inactive.
